# Laboratory results taken from paper PMC10726135, “HNF4α isoforms regulate the circadian balance between carbohydrate and lipid metabolism in the liver”.
# In all, about 18,000 sequences were measured (“log2 normalized intensity”: median about 0.39, highest 2% from about 6.6 on). Only a selection was taken, and the highest values are over-represented in it overall.
# Biological target: T1, HNF4alpha2 (COS-7 nuclear extract) (Homo sapiens, UniProt P41235 1-474)
# T1 sequence: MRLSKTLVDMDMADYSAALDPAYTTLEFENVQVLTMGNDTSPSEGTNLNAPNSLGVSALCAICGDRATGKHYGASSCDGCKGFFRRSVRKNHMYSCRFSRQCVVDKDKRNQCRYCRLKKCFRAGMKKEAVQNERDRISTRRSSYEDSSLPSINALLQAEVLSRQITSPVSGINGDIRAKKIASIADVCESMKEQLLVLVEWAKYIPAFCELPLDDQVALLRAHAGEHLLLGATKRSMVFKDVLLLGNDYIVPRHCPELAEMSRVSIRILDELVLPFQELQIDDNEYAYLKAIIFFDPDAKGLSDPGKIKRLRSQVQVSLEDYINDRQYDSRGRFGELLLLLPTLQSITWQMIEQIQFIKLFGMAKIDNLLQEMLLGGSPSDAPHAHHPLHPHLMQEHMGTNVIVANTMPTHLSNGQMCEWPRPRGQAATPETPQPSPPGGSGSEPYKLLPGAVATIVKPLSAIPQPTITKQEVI
# Experiment: protein-binding microarray; COS-7 nuclear extract on double-stranded Agilent 4x180k PBM; binding buffer, salt, pH and temperature not given in the material; high values mean tight binding
# Settings: chain copies: 2; label: 3' end of strand 1 on the slide; dsDNA, one strand shown
# Method in brief: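 A human HNF4α isoform was expressed in COS-7 cells by transient CaPO4 transfection, and nuclear extracts were prepared. These were applied to a custom Agilent SurePrint G3 4x180k array carrying ~44,000 test sequences in quadruplicate as double-stranded ~60-nt oligonucleotides, and an Agilent G2565CA scanner imaged bound HNF4α at 2-µm resolution. The background-corrected, normalized gProcessedSignal from Agilent software was used as the binding signal.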
row,Sequence,binding signal
1,CTCTGATCCTAGTCTTTGCCCCACTGCAAGGCCTAGGGAGATTAGAGTATCGGTCGA,2.95 log2 normalized intensity
2,TTTGCCAAAGCATAGCAAGAGTGACCTTTGGCCTAGGGAGATTAGAGTATCGGTCGA,6.6 log2 normalized intensity
3,CCTCCTAATCACTGCCCTTTGGTGCCTCTTGCCTAGGGAGATTAGAGTATCGGTCGA,2.28 log2 normalized intensity
4,GACATAACACAGGTGACCTTTGCTCCGGTTGCCTAGGGAGATTAGAGTATCGGTCGA,7.4 log2 normalized intensity
5,GTCACCCTCCCCGCCACCCCCCAGAGGGCCGCCTAGGGAGATTAGAGTATCGGTCGA,6.08 log2 normalized intensity
6,CCCACCCCCACGCCCCCCAGCGGAAGTCCAGCCTAGGGAGATTAGAGTATCGGTCGA,6.97 log2 normalized intensity
7,TCAGAGGAATGTCTGACCAACCTGTCCAAAGCCTAGGGAGATTAGAGTATCGGTCGA,0.136 log2 normalized intensity
8,GGTGAGATAAGAAGACTCCAGGGGACTGCCGCCTAGGGAGATTAGAGTATCGGTCGA,-0.872 log2 normalized intensity
9,TAACTCAAAATCTGCTCTGTCCTGAGATGTGCCTAGGGAGATTAGAGTATCGGTCGA,1.06 log2 normalized intensity
10,TCCCTTGCTCCACCCTTCTATCCCCTTATCGCCTAGGGAGATTAGAGTATCGGTCGA,2.8 log2 normalized intensity
11,ACTTTAACCTTTAGATTACTAGGAATTGATGCCTAGGGAGATTAGAGTATCGGTCGA,0.914 log2 normalized intensity
12,CAGGCTGTTTTCCTATAGATTTGTTAAATCGCCTAGGGAGATTAGAGTATCGGTCGA,1.13 log2 normalized intensity
13,GAGTCTTAGGGAGGGGCCAGGACAAAGGTCGCCTAGGGAGATTAGAGTATCGGTCGA,5.72 log2 normalized intensity
14,GTCTGTTGACCTTTGGCCAAGGGCAGTGTTGCCTAGGGAGATTAGAGTATCGGTCGA,6.71 log2 normalized intensity
15,ATTCCAAAAAGCTTTTGTCATGACCTTCGCGCCTAGGGAGATTAGAGTATCGGTCGA,4.71 log2 normalized intensity
16,AGAGCAATCATGGGCCCACAGATGATCAAAGCCTAGGGAGATTAGAGTATCGGTCGA,-0.805 log2 normalized intensity
17,AAGGCTAGTCTTCTTTGGGGCTTAGATAGCGCCTAGGGAGATTAGAGTATCGGTCGA,0.431 log2 normalized intensity
18,TTCTCTGTGACCTTTGGAAGGTGGGGGAGGGCCTAGGGAGATTAGAGTATCGGTCGA,4.13 log2 normalized intensity
19,TCTTTGCCCTCTTGGTATCAGCTTTGAGACGCCTAGGGAGATTAGAGTATCGGTCGA,1.42 log2 normalized intensity
20,CTTCGTCCTGAGCAGTCCCTTCCCCCCTCCGCCTAGGGAGATTAGAGTATCGGTCGA,5.36 log2 normalized intensity
21,AATGTTTGTAGGGACTTTGACCCCTAAAACGCCTAGGGAGATTAGAGTATCGGTCGA,8.73 log2 normalized intensity
22,TTATGCAGACCTTTGCCCTTTGTTTACATAGCCTAGGGAGATTAGAGTATCGGTCGA,5.27 log2 normalized intensity

row,Sequence,binding signal
1,AGGGACTTTGATCTTCTTACCCCTTTGCTGGCCTAGGGAGATTAGAGTATCGGTCGA,2.86 log2 normalized intensity
2,GGACTTCGCTCCGCCGCTAGGTGGCGGGCTGCCTAGGGAGATTAGAGTATCGGTCGA,1.42 log2 normalized intensity
3,AGCAAAGGTCATCCTGGGCTACCGATATGAGCCTAGGGAGATTAGAGTATCGGTCGA,0.737 log2 normalized intensity
4,TACCAAGGCTCAGAGGTCAAGTCACTGCTCGCCTAGGGAGATTAGAGTATCGGTCGA,2.57 log2 normalized intensity
5,GTCAAATCACTGAAGCGACCCCTCGAGGCAGCCTAGGGAGATTAGAGTATCGGTCGA,1.42 log2 normalized intensity
6,TCTTAACATCAGAAGTTGGACTTTGTACATGCCTAGGGAGATTAGAGTATCGGTCGA,9.62 log2 normalized intensity
7,ACAGTAGACTTTTTTTTTCTTAATTGCCCTGCCTAGGGAGATTAGAGTATCGGTCGA,2.84 log2 normalized intensity
8,AAAATTAAGGTTCAAAGGGAAAAAATAATCGCCTAGGGAGATTAGAGTATCGGTCGA,-0.757 log2 normalized intensity
9,CCTTTGGTCTAAACCTACTTAGATCAAGATGCCTAGGGAGATTAGAGTATCGGTCGA,-0.394 log2 normalized intensity
10,CTCTGCAAACATTTATTTTGTGTGCTAGATGCCTAGGGAGATTAGAGTATCGGTCGA,1.54 log2 normalized intensity
11,TTTCAAGAATGGAGAAAACAACATTCCTTGGCCTAGGGAGATTAGAGTATCGGTCGA,-0.213 log2 normalized intensity
12,CCATAGCGAAGCCGGCGGCGGAATGCTTGTGCCTAGGGAGATTAGAGTATCGGTCGA,-0.837 log2 normalized intensity
13,ATTATCTGCTTTTATGACCTTTGACTGCAGGCCTAGGGAGATTAGAGTATCGGTCGA,6.64 log2 normalized intensity
14,TCTGAAAAAAGCTATCATTTGTCACTTGGAGCCTAGGGAGATTAGAGTATCGGTCGA,1.38 log2 normalized intensity
15,GAGGACTTTGGCCTTTTGTGAGATATGGACGCCTAGGGAGATTAGAGTATCGGTCGA,3.45 log2 normalized intensity
16,GAGGCTCAGACCTGACCTTTGGATTCCCAGGCCTAGGGAGATTAGAGTATCGGTCGA,6.53 log2 normalized intensity
17,TCAGGCACAGCTCGACCTTTGACCTTCGGCGCCTAGGGAGATTAGAGTATCGGTCGA,10.2 log2 normalized intensity
18,TTCTGCCCCTTGCTCCTGCTTGCTGGCTTTGCCTAGGGAGATTAGAGTATCGGTCGA,1.2 log2 normalized intensity
19,AGCAGTCCCTTCCCCCCTCCTCATTGAGAGGCCTAGGGAGATTAGAGTATCGGTCGA,4.37 log2 normalized intensity
20,CCGTCCTGTCCTGGACTTTCCTTTGTTGGGGCCTAGGGAGATTAGAGTATCGGTCGA,2.3 log2 normalized intensity
21,AATCCCCTTCAAGTCTGAGATGAAGAGGCCGCCTAGGGAGATTAGAGTATCGGTCGA,0.649 log2 normalized intensity
22,AAATCTGCCCAACCTTTGCCCCTGGAGGGAGCCTAGGGAGATTAGAGTATCGGTCGA,3.74 log2 normalized intensity
